AMA1 RON2 block – qHTS for Inhibitors of AMA1-RON; Towards Development of Antimalarial Drug Lead: Primary Screen | Plasmodium falciparum AMA1 (3D7) - RON2 peptide interaction | AlphaScreen AMA1-biotinylated RON2 peptide binding | Potency, µM (top dose mostly 58.2 µM), hits mostly inhibitors | 0.2% of 360,000 active | AID 720542, 2013; also: nearly all actives have a fitted effect of over 45% in size
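AMA1 (3D7) with his tag at 25 nM final met compounds first, then biotinylated RON2 peptide at 25 nM; detection used donor plus acceptor beads, 10 µg/mL apiece, read by AlphaScreen after 30 min at room temperature.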
AmpC inh no detg – qHTS Inhibitors of AmpC Beta-Lactamase (assay without detergent) | AmpC nitrocefin hydrolysis, absorbance 480 nm, 0.0001% Triton | Potency, µM (series often up to 57.1 µM), usual class: inhibitors | 0.52% of 330,000 active; also: nearly all actives have a fitted effect of over 20% in size
Target sequence (P00811 whole entry, looked up): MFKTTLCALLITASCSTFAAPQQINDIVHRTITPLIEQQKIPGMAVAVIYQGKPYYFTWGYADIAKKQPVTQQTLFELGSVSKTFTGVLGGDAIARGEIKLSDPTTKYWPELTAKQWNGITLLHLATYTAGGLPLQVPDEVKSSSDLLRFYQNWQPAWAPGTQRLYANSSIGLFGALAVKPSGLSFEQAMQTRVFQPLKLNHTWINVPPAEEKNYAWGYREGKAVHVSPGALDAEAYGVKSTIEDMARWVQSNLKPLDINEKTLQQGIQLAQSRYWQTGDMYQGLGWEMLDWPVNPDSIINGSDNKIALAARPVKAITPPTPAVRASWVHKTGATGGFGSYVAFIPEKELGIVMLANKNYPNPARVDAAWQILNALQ
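20 mM phosphate pH 7.0 + 0.01% (detergent screen) or 0.0001% Triton X-100; 5.3 nM AmpC reagent; cpd preinc 15 min RT; nitrocefin (800 uM stock) to start; A480 q20 s × 4 min; Activity was normalised to no-enzyme and no-compound control wells.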
Sm TGR block – qHTS Assay for the Inhibitors of Schistosoma Mansoni Peroxiredoxins | Potency, µM (highest dose often 114 µM), usual class: inhibitors | Schistosoma mansoni thioredoxin glutathione reductase (TGR), Q962Y6 | purified TGR, DTNB reduction, TNB absorbance 405 nm | 3% of 360,000 active; also: nearly all actives have a fitted effect of over 60% in size
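Kinetic colorimetric format: TGR-catalysed, NADPH-driven DTNB reduction monitored via TNB absorbance. Enzyme dispensed at 20 nM; compound exposure 15 min at room temperature before reaction start.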
AmpC inh detg – qHTS Inhibitors of AmpC Beta-Lactamase (assay with detergent); AID 485294, 2010; Potency, µM (doses to about 114 µM), usual class: inhibitors; P00811; 0.041% of 370,000 active; AmpC hydrolysis of nitrocefin, absorbance 480 nm, 0.01% Triton; also: nearly all actives have a fitted effect of over 25% in size
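AmpC (5.3 nM in the dispensed reagent) in 20 mM phosphate pH 7.0 with 0.01% (detergent screen) or 0.0001% Triton X-100 was preincubated with compounds for 15 min at room temperature. Nitrocefin was then added from an 800 uM solution, and hydrolysis was followed at 480 nm.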
FMDV antiviral – High Throughput Screening for Foot and Mouth Disease Virus Antivirals; 1.2% of 410,000 active; AID 1159524, 2015; Potency, µM (titrated, usually from 57.9 µM), hits mostly inhibitors; FMDV antiviral cell-based qHTS; calls by dose curve; tested in HEK293T cells; also: read-out not given here; nearly all actives have a fitted effect of over 45% in size
Large screens that a line does not name were inactive. Compounds with a hit are over-represented: about 4.1% of the library has one in this group of screens. Unless noted, calls follow the shape of the dose curve; as a rule, active = well fitted curve in the direction sought with a large enough effect; inconclusive = small, poorly fitted or top-dose-only effect, or another doubt; inactive = no such curve, though single readings can be large; an effect the other way counts as inactive or inconclusive.

CCCN(CCC)C1=N/C(=C\c2ccco2)C(=O)N1c1ccccc1	Sm TGR block 16µM
COc1ccccc1N1C(=O)C2ON(c3ccccc3)C(c3ccc(N(C)C)cc3)C2C1=O (centres undefined)	Sm TGR block 5µM (no result: AMA1 RON2 block, FMDV antiviral)
COc1cccc(C2/C(=C(/O)c3ccccc3)C(=O)C(=O)N2Cc2ccco2)c1 (centres undefined)	Sm TGR block 50µM
CN1C/C(=C\c2ccc(N3CCOCC3)cc2)C(=O)/C(=C/c2ccc(N3CCOCC3)cc2)C1	Sm TGR block inconclusive, FMDV antiviral inconclusive
CCSc1ncc(Cl)c(C(=O)Nc2ccccc2OC)n1	none
CCCCN1C(=O)/C(=C\c2ccco2)C(=O)N(CCc2ccccc2)C1=O	FMDV antiviral inconclusive
COc1ccc(-c2nc(CSCC(=O)NC3CCCC3)c(C)o2)cc1OC	Sm TGR block inconclusive, AmpC inh detg inconclusive
O=C(OCn1ncc(Br)c(Br)c1=O)c1ccc(F)cc1	Sm TGR block 2µM, FMDV antiviral 14µM
Clc1ccc(-c2nc(/C=N/N3CCOCC3)c3ccccn23)cc1	Sm TGR block 45µM, AmpC inh detg inconclusive
COc1ccc(CNC(=O)c2cc3c(=O)[nH]c4ccccc4c3n2C)c(OC)c1	none (no result: AMA1 RON2 block, AmpC inh no detg)
O=C(Nc1ccc(N2CCCCC2)cc1)c1ccccn1	FMDV antiviral 2.82µM
COc1cccc(CNC(=O)c2ccc3nc(N4CCCCC4)sc3c2)c1OC	none (no result: AMA1 RON2 block, AmpC inh no detg)
Cc1cc(NC(=O)c2cn(C3CCCCC3)c(=O)c3c2c2ccccc2n3C)no1	FMDV antiviral inconclusive
CCCCC/C=C\C=C\[C@H](O)CCCCCCCC(=O)O	none (no result: AMA1 RON2 block, AmpC inh no detg, Sm TGR block, AmpC inh detg)
O=S(=O)(c1ccccc1)N1CCN(c2ccnc3cc(Cl)ccc23)CC1	FMDV antiviral 25µM (no result: Sm TGR block)
CC(C)Oc1ccc(CNC(=O)c2cnc3sc(N4CCCC4)nn3c2=O)cc1	none (no result: AMA1 RON2 block, AmpC inh no detg)
CN(C)CCNc1oc(COc2ccc(Cl)cc2Cl)nc1C#N	Sm TGR block inconclusive
Cn1cnc([N+](=O)[O-])c1Oc1ccccc1	Sm TGR block 35µM, FMDV antiviral inconclusive
Cn1c2ccccc2c(=O)c2cc(C#CC3=CCCCC3)ccc21	Sm TGR block 2.2µM
O=C(Cn1c(=O)oc2cc(S(=O)(=O)N3CCCC3)ccc21)NCc1ccc(Cl)cc1	none (no result: AMA1 RON2 block, AmpC inh no detg)
O=C(CCn1c(=O)c2sccc2n(Cc2ccccc2F)c1=O)NCc1ccc2c(c1)OCO2	none (no result: AMA1 RON2 block, AmpC inh no detg)
COC1=CC(=O)c2nc(Cl)ccc2C1=O	FMDV antiviral 10µM (no result: AmpC inh no detg, Sm TGR block, AmpC inh detg)
Cc1ccc(CS(=O)Cc2ccc(C(=O)NC3CCCCCC3)o2)cc1 (centres undefined)	Sm TGR block inconclusive
COc1ccccc1/C=C/C=N/Nc1cccc(C(=O)O)c1	none
Cc1cc(CNC(=S)Nc2cccc(Cl)c2Cl)nn1C	Sm TGR block 13µM
CC(C)(C)C(=O)Nc1nc2cc3c(cc2s1)OCO3	AMA1 RON2 block inconclusive
Cc1ccc(CNC(=O)CCCOc2cc(=O)n(C)c3ccccc23)o1	Sm TGR block 13µM
COc1cccc(N2CC(NC(=O)c3ccc4c(c3)OCO4)CC2=O)c1 (centres undefined)	none (no result: AMA1 RON2 block, AmpC inh no detg)
COC(=O)C1=C(C)N(Cc2ccc(C)cc2)C(=O)/C1=C\c1cc(OC)c(OC)c(OC)c1	AMA1 RON2 block 35µM, FMDV antiviral 20µM
Cc1nnnn1/C(=C\c1ccccc1)C(=O)OCC(=O)NC(C)(C)C	FMDV antiviral 18µM
COC(=O)c1ccc2c(=O)n(CCCCCC(=O)N3CCN(c4cc(C)ccc4C)CC3)c(=O)[nH]c2c1	none (no result: AMA1 RON2 block, AmpC inh no detg)
O=C(O)c1cccc(N/N=C/c2ccc(-c3ccccc3)cc2)c1	AmpC inh detg inconclusive, FMDV antiviral 14µM
CC(C)CCn1c(=O)c2sccc2n2c(CCCC(=O)NC3CCC(C)CC3)nnc12 (centres undefined)	none (no result: AMA1 RON2 block, AmpC inh no detg)
Cc1nc2ncccn2c1-c1csc(Nc2ccccc2)n1	FMDV antiviral inconclusive
COc1ccc(CN2Cc3ccccc3OC(c3ccccc3OC)C2)c(O)c1 (centres undefined)	none (no result: AMA1 RON2 block, AmpC inh no detg, Sm TGR block, AmpC inh detg)
COc1ccc(OC)c(NC(=O)c2cccc(N3C(=O)C4C5C=CC(C6CC56)C4C3=O)c2)c1 (centres undefined)	FMDV antiviral 25.1µM
COc1ccccc1-c1cc2c(c(OC)c1)OCCN(C(=O)Cn1nc(-c3ccccc3)c3ccccc3c1=O)C2	none (no result: AMA1 RON2 block, AmpC inh no detg, Sm TGR block, AmpC inh detg)
O=C(Nc1nc(-c2ccc(F)c(F)c2)cs1)c1ccc(OCC2CCCO2)cc1 (centres undefined)	FMDV antiviral 2µM
COc1ccc(S(=O)(=O)N(C)C2CCN(C)CC2)cc1	AmpC inh no detg 10µM, AmpC inh detg inconclusive
Cc1ccc(OCC(=O)Nc2ccccc2C(=O)OCc2cc(=O)n3c(C)csc3n2)cc1	none (no result: AMA1 RON2 block, AmpC inh no detg)
O=C(c1cccs1)N1CCN(C(=O)c2cccs2)C1=S	FMDV antiviral 35µM (no result: AmpC inh no detg, Sm TGR block, AmpC inh detg)
CC(C)(C)C(C(=O)NCc1ccccc1)N1CCN(C(=O)C2CCCO2)CC1 (centres undefined)	none (no result: AmpC inh no detg, Sm TGR block, AmpC inh detg)
O=C(Nc1c(Cl)ccc2nsnc12)c1cccnc1	AmpC inh detg inconclusive
O=C1NC(c2cn(-c3ccccc3)nc2-c2cccs2)C(C(=O)c2cccnc2)C(O)(C(F)(F)F)N1 (centres undefined)	Sm TGR block inconclusive, AmpC inh detg inconclusive
COc1ccccc1CN1CCCC2(CCN(C(=O)c3c(C)noc3C)CC2)C1	none (no result: AMA1 RON2 block, AmpC inh no detg, Sm TGR block, AmpC inh detg)
Cc1nnnn1/C(=C\c1ccccc1)C(=O)OCC(=O)NC1CCCCC1	AmpC inh detg inconclusive, FMDV antiviral 8.9µM
Cc1cc(N=NC(=O)c2ccccc2)ccc1O	Sm TGR block 11µM, AmpC inh detg inconclusive
O=c1[nH]c2ccc(Cl)cc2c(-c2ccccc2)c1N1CCN(CCO)CC1	none
CCC(C(=O)NCc1ccco1)N(C(=O)CNS(=O)(=O)c1ccccc1)C1CCCCC1 (centres undefined)	Sm TGR block 44.7µM (no result: FMDV antiviral)
O=C(O)CCc1ccc(-c2cccs2)n1NC(=O)c1cccs1	Sm TGR block inconclusive
CC12CCC(C(=O)N(CSC(=S)N/N=C\c3ccccc3)C1=O)C2(C)C (centres undefined)	Sm TGR block 4.5µM, AmpC inh detg inconclusive
COc1ccc(-c2nc(CS(=O)CC(=O)NC3CCCc4ccccc43)c(C)o2)cc1OC (centres undefined)	Sm TGR block 20µM
O=C(O)c1cc(-c2ccccc2)n[nH]1	none (no result: AMA1 RON2 block)
Clc1cccc(Cl)c1/C=C/c1nc2ccccc2[nH]1	none
CC(C)OC(=O)CSc1nnc(Cc2ccccc2)n1Cc1ccco1	Sm TGR block 22.4µM
